Screening results as filed in PubChem.
An excerpt weighted towards active compounds, which were near 4% of everything screened.
LMP1 NFkB inh: EBV LMP1-driven NF-kappaB luciferase reporter inhibitors, primary screen, cell-based, luminescence, single point | actives 0.69% (n = 350,000) | AID 504558, 2011 | inhibition, % at 12.5 µM | LMP1-induced NF-kappaB luciferase reporter cells; in the data active means inhibition above about 41%; inconclusive means no clear call, values can overlap the other calls;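 further: 0% = neutral control wells and 100% = reference inhibitor control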
esBAF inh: Bmi1 luciferase reporter increase in mESCs, primary screen, esBAF inhibitor project, mouse ES cells, Bmi1 luciferase knock-in, single point; reporter increase, % at 12.5 µM; actives 2% (n = 350,000); 24 h; 100% = twice the neutral-well signal; in the data active means activation above about 40%; inconclusive means no clear call, values can overlap the other calls;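 further: 0% = median of the plate's neutral control wells and 100% = double that signal; a rise in the Bmi1 reporter signal indicates esBAF inhibition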
Wnt act: Wnt/beta-catenin pathway activators, primary screen, cell-based, plate reader, single point. AID 743398, 2014. Wnt/beta-catenin reporter cell assay, activator. actives 1.2% (n = 300,000). activation, % at 9.35 µM; in the data active means activation above about 30%, passing the limit was not always enough; inconclusive means no clear call, values can overlap the other calls;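 further: 0% = neutral control wells and 100% = positive control wells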
MITF act: activators of MITF-driven TRPM1 promoter reporter, primary screen, cell-based, SK-MEL-5, luciferase, single point | SK-MEL-5 TRPM1-promoter luciferase, 24 h; % of positive control, neutral wells = 0 | activation, % at 12.5 µM | actives 0.75% (n = 300,000);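 active means mean activation of at least 80% with every replicate also reaching 80%; inconclusive means mean reaches 80% but some replicate falls short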;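 further: 0% = neutral control wells and 100% = parthenolide positive control wells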
MITF TRPM1 inh: inhibitors of MITF-dependent TRPM1 promoter reporter, primary screen, cell-based, SK-MEL-5, single point, luciferase. SK-MEL-5 TRPM1 promoter luciferase, 24 h. actives 0.83% (n = 330,000). inhibition, % at 12.5 µM. AID 488899, 2010;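 active means mean inhibition across replicates of 60% or more, whatever share of single replicates reaches that level; inconclusive means some that reach 60%, reason not given; inactive means mean inhibition across replicates below 60%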
C2C12 statin: suppressors of statin myotoxicity in C2C12 myotubes, primary screen, cell-based, single point, plate reader; actives 0.78% (n = 330,000); rescue of ATP level, % at 7.49 µM; AID 602340, 2012; C2C12 myotubes + simvastatin, ATP luminescence, 48 h; scaled: DMSO 0, geranylgeraniol control 100;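 active means mean ATP rescue above about 67%, or every replicate alone reaching that limit, limit read from the data, passing the limit was not always enough; inconclusive means no clear call, values can overlap the other calls; inactive means mean under the limit and some replicate under it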;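 further: myotubes were challenged with 10 µM simvastatin during compound exposure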
* hit, by the source's call; ? = inconclusive; · = no result shown.

SMILES	LMP1 NFkB inh	esBAF inh	Wnt act	MITF act	MITF TRPM1 inh	C2C12 statin
Cc1ccc(/C=N/Nc2cccc3cccnc23)c(O)c1	-69.0	32.3	25.7	47.0	-47.4	-3.9
CCOc1ccc(N=c2scc(-c3ccc(OC)cc3)n2CCO)cc1	3.4	14.0	-3.5	-10.2	11.7	11.1
Cc1nn(CC(=O)N2CC(=O)Nc3ccccc32)c(C)c1[N+](=O)[O-]	-3.2	2.0	-2.0	-1.9	4.5	12.2
Cc1cc(Br)ccc1NC(=O)CNC(=O)Cn1ncc(Cl)c(Cl)c1=O	83.1*	·	-0.7	-93.7	94.3*	·
CC1CCN(C(=O)CNC(=O)c2cccc(OC(F)F)c2)CC1	-7.9	2.1	0.5	-2.6	2.7	-14.7
COc1ccc2c(c1)CCc1c(C(=O)NC3CCCCC3)noc1-2	-36.7	-4.7	·	90.7*	-87.5	-14.1
CC(=O)Nc1ccc2nc(NC(=O)c3cccnc3)sc2c1	-0.9	·	4.3	·	·	·
CO[C@H]1CN(C)C(=O)c2cc(NS(=O)(=O)CC(F)(F)F)ccc2OC[C@@H](C)N(C(=O)NC(C)C)C[C@@H]1C	·	-1.2	·	·	·	-13.5
Cc1cccc(C)c1NC(=O)COC(=O)c1cc(=O)c2ccccc2o1	3.1	·	5.0	8.1	-7.9	·
COCCN(CCOC)c1ncnc2c1cnn2-c1ccccc1	-4.9	37.6	6.8	24.7	-18.7	-2.9
CCOc1ccc(N(C(=O)CNC(=O)c2ccco2)C(C(=O)NC2CCCC2)c2cccnc2)cc1 (stereo unspecified)	-3.9	1.7	-0.6	1.9	0.4	0.2
CC(=O)c1ccc(N2CCC(C)CC2)c(F)c1	0.6	·	-1.4	40.4	-41.0	·
COc1ccc(NC(=O)Nc2ccc(F)cc2F)c(C)c1	-2.8	·	·	32.6	-30.9	·
Cc1ccc(C2=N/C(=C/N3CCOCC3)C(=O)O2)cc1	-24.7	52.2*	·	91.9*	-82.9	4.6
O=C(CSc1nnc(-c2ccc(O)cc2)o1)N1CCOCC1	-11.5	24.4	·	·	-25.3	·
COc1ccc(C=Cc2ccc3ccccc3n2)c(OC)c1	44.6*	·	1.0	·	·	·
CCCCC(=O)Nc1ccc(NC(=O)c2cc(OC)c(OC)c(OC)c2)cn1	12.1	-6.0	0.6	2.7	0.9	82.4*
CC1(C)CC(NC(=O)c2ccccn2)CC(C)(C)N1O	-2.6	-3.1	56.4*	0.8	1.0	-3.1
O=C(O)c1cccc(NC(=O)c2ccc(Cl)c(S(=O)(=O)N3CCCCCC3)c2)c1	56.6*	·	?	37.0	-31.0	·
CCOC(=O)C1(Cc2ccccc2)CCN(Cc2ccon2)CC1	-2.3	·	-1.9	0.7	1.5	·
Cc1ccc(Cc2nnc(SCC(=O)Nc3c(C)cccc3C)[nH]c2=O)cc1	-2.1	1.7	2.0	2.1	-4.8	1.6
CCN(c1ccccc1)S(=O)(=O)c1ccc(NC(=O)c2nc(S(C)(=O)=O)ncc2Cl)cc1	2.4	-92.6	·	-98.8	100.1*	-526.4
C[C@H]1CN([C@@H](C)CO)C(=O)Cc2cc(NC(=O)CCCCCC(=O)Nc3ccccc3N)ccc2O[C@H]1CN(C)Cc1ccc(Oc2ccccc2)cc1	·	-6.0	·	·	·	103.7*
COc1nc(N/N=C/c2ccc(-c3ccccc3[N+](=O)[O-])o2)nc(N2CCOCC2)n1	-5.8	·	3.4	10.1	-8.3	·
O=C(NC(=S)NCCO)c1sc2ccccc2c1Cl	-26.4	53.4*	41.7*	45.0	-43.2	2.3
SMILES	LMP1 NFkB inh	esBAF inh	Wnt act	MITF act	MITF TRPM1 inh	C2C12 statin
CC(C)NC(=O)N1[C@H](CO)[C@@H](c2ccc(-c3ccc(F)cc3)cc2)[C@@H]1C#N	·	11.8	·	·	·	?
Cc1ccc2c(c1)[nH]c1c(N3CCN(Cc4ccccc4)CC3)ncnc12	21.7	8.9	-10.5	-10.7	16.7	-204.2
C[C@@H]1CN([C@@H](C)CO)C(=O)Cc2cc(NC(=O)CCCCCC(=O)Nc3ccccc3N)ccc2O[C@@H]1CN(C)Cc1ccc(-c2ccccc2)cc1	·	5.1	·	·	·	19.2
COc1cccc(S(=O)(=O)N(C)C[C@H]2OCc3ccccc3-c3c(n(C)c4ccccc34)C(=O)N([C@@H](C)CO)C[C@H]2C)c1	·	-1.7	·	·	·	69.0*
O=C(NC(Nc1nc2ccc([N+](=O)[O-])cc2s1)(C(F)(F)F)C(F)(F)F)c1ccccc1Cl	52.8*	·	·	-72.1	74.8*	·
O=c1c(=NNc2ccccc2Cl)c(=O)c2ccccc12	23.9	-13.6	-5.6	-29.5	35.7	63.4
O=S1(=O)CCN2C(c3ccco3)=CSC2=N1	-5.6	-7.8	-0.9	-6.2	4.5	104.0*
CCCS(=O)(=O)NC(=O)C1(C)CCN(C(=O)c2ccccc2Br)C1 (stereo unspecified)	·	3.0	·	·	·	13.0
CN1C(=O)c2ccccc2C(C(=O)O)C1c1cccc([N+](=O)[O-])c1 (stereo unspecified)	3.6	·	1.0	-7.5	7.1	·
CN(CC(=O)Nc1ccccc1N1CCOCC1)S(=O)(=O)c1ccc(F)cc1	3.7	2.9	·	·	1.1	·
Cc1cc(C)cc(OCC(=O)N/N=C/c2ccc([N+](=O)[O-])o2)c1	-18.5	·	0.5	-66.8	66.5*	·
CC(=O)Nc1cccc(C(=O)OCC(=O)c2ccccc2Cl)c1	-16.4	·	46.7*	52.1	-64.7	·
CCN(CC)CCOC(=O)c1ccc(NC(=O)CCCN2C(=O)S/C(=C/c3ccc(OC)cc3)C2=S)cc1	17.3	-75.0	·	-22.4	24.1	4.5
Cc1noc(C)c1S(=O)(=O)Nc1ccc2c(c1)C(=O)N([C@H](C)CO)C[C@@H](C)[C@@H](CN(C)S(=O)(=O)c1ccc(Cl)cc1)OCCCC[C@H](C)O2	·	13.1	·	·	·	101.2*
O=C(c1ccc2c(c1)OCO2)N1CCN(c2ccccc2)CC1	-11.7	4.0	3.7	6.4	-8.1	·
